Some test systems named below: SR leukemia; OVCAR-8 ovarian; OVCAR-5 ovarian; OVCAR-4 ovarian; SK-OV-3 ovarian; IGROV1 ovarian; OVCAR-3 ovarian; HS 578T breast; NCI/ADR-RES ovarian; RPMI-8226 leukemia.
Holding throughout (assay): NCI-60 one-dose screen, 48 h (100 = growth as untreated, 0 = no growth, -100 = all killed)
Holding throughout (conditions): 10 µM unless noted

This is part of a sample that, as a whole, favours compounds with a hit. Of some 83,000 tested, about 20% had one in any assay.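 The endpoint reported here, percent growth, reads 100 for growth as untreated, 0 for no net growth and -100 for all cells dead.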 Values without a mark were called inactive. The source made the active and inactive calls. How the source made its calls: active means growth percent below 10; inactive means the rest.

Regarding `CCC(CC)C(=O)OC(C)COc1ccc(C(C)(C)C)cc1` (stereo not drawn), the growth in the assay with SR leukemia was 98.2%; with OVCAR-8 ovarian, 86.2%; in the assay on OVCAR-5 ovarian, 100%; in the assay on OVCAR-4 ovarian it was 113%; with SK-OV-3 ovarian it was 102%; with IGROV1 ovarian, 112%. Further, the growth was 107% in the assay on OVCAR-3 ovarian, 110% in the assay with HS 578T breast and 109% in the assay on NCI/ADR-RES ovarian.

For the molecule `Fc1ccc2[nH]cc(-c3nc(-c4c[nH]c5ncccc45)cs3)c2c1`, the growth in the assay on RPMI-8226 leukemia was 31.5%; with OVCAR-8 ovarian, 36.6%; with OVCAR-5 ovarian, 86.1%; in the assay with SK-OV-3 ovarian, 58.9%; in the assay on IGROV1 ovarian it was 32.5%; in the assay with OVCAR-3 ovarian, 44.5%. Further, the growth is 31.4% with HS 578T breast and 27.1% in the assay on NCI/ADR-RES ovarian.

On to `O=c1[nH]ncc(Br)c1Br`, for which the growth was 23.9% in the assay with RPMI-8226 leukemia; 7.24% (active) with OVCAR-8 ovarian; 115% in the assay with OVCAR-5 ovarian; -100% (active) with OVCAR-4 ovarian; 122% in the assay on SK-OV-3 ovarian; 51.2% in the assay on IGROV1 ovarian. Also, the figures for the growth in the assay on OVCAR-3 ovarian and in the assay with NCI/ADR-RES ovarian were -100% (active) and 38.1%, respectively.

As for `CCSc1ncnc2c1ncn2C1OC(CO)C(O)C1O` (stereo not drawn), the growth is 38.5% with RPMI-8226 leukemia; 29.5% in the assay on OVCAR-8 ovarian; 29.5% in the assay on OVCAR-5 ovarian; 46.1% in the assay with OVCAR-4 ovarian; 41.3% in the assay on SK-OV-3 ovarian; 2.14% (active) with IGROV1 ovarian. In addition, the growth is 23.4% in the assay with OVCAR-3 ovarian and 25.4% in the assay on NCI/ADR-RES ovarian.

As for `Nc1ncnc2nc(Br)[nH]c12`, the growth is 91.8% with SR leukemia; 92.8% in the assay on OVCAR-8 ovarian; 99.8% in the assay with OVCAR-5 ovarian; 102% with OVCAR-4 ovarian; 95.2% with SK-OV-3 ovarian; 106% in the assay on IGROV1 ovarian. Besides, the results for the growth in the assay with HS 578T breast and with NCI/ADR-RES ovarian were 103% and 97.1%, respectively.

Take `CC(C)(C)CC(C)(C)c1ccc(OCCOCC[N+](C)(C)CC(=O)[O-])cc1`: the growth was 94.8% in the assay with SR leukemia; 105% in the assay on OVCAR-8 ovarian; 102% with OVCAR-5 ovarian; 109% with SK-OV-3 ovarian; 100% in the assay on IGROV1 ovarian; 113% in the assay with OVCAR-3 ovarian. Besides, the figures for the growth in the assay on HS 578T breast and in the assay with NCI/ADR-RES ovarian were 114% and 111%, respectively.

Turning to `O=C1C(Cl)=C(Nc2ccc(S(=O)(=O)c3ccc(NC4=C(Cl)C(=O)c5ccccc5C4=O)cc3)cc2)C(=O)c2ccccc21`, the growth in the assay with RPMI-8226 leukemia was 5.2% (active); with OVCAR-8 ovarian, -61.8% (active); in the assay with OVCAR-5 ovarian it was 100%; in the assay on OVCAR-4 ovarian, -84.9% (active); in the assay with SK-OV-3 ovarian, 78.9%; in the assay on IGROV1 ovarian, -18.5% (active). The growth in the assay with OVCAR-3 ovarian was -98.4% (active); in the assay with NCI/ADR-RES ovarian, 43.6%.

On to `NNC(=O)c1nc2ccccc2[nH]1`, for which the growth in the assay with SR leukemia is 96.4%; in the assay on OVCAR-8 ovarian, 97.1%; in the assay on OVCAR-5 ovarian it was 97.9%; in the assay with OVCAR-4 ovarian, 118%; in the assay with SK-OV-3 ovarian, 83.3%; in the assay on IGROV1 ovarian, 106%. Moreover, the growth is 108% with OVCAR-3 ovarian, 109% in the assay on HS 578T breast and 112% in the assay on NCI/ADR-RES ovarian.

On to `Cn1c(=O)c2c(nc(N3CCCC3)n2C)n(C)c1=O`, for which the growth with SR leukemia was 100%; with OVCAR-8 ovarian, 100%; in the assay on OVCAR-5 ovarian, 99.1%; with OVCAR-4 ovarian it was 99.1%; in the assay on SK-OV-3 ovarian, 103%; with IGROV1 ovarian, 98.5%. The growth is 110% in the assay on OVCAR-3 ovarian, 105% in the assay on HS 578T breast and 103% with NCI/ADR-RES ovarian.

On to `COc1ccc(OCC(CO)N2CCN(c3ccccc3)CC2)cc1` (stereo not drawn), for which the growth was 131% in the assay on RPMI-8226 leukemia; 93.6% in the assay on OVCAR-8 ovarian; 103% in the assay with OVCAR-5 ovarian; 92.4% in the assay on OVCAR-4 ovarian; 106% in the assay with SK-OV-3 ovarian; 112% in the assay on IGROV1 ovarian. Moreover, the growth is 102% with OVCAR-3 ovarian, 96.6% with HS 578T breast and 99.9% in the assay on NCI/ADR-RES ovarian.

With `Cc1ccc2[nH]cc(-c3nc(-c4cn(C)c5ncccc45)cs3)c2c1`, the growth was 62.7% in the assay on RPMI-8226 leukemia; 85.8% in the assay on OVCAR-8 ovarian; 108% in the assay with OVCAR-5 ovarian; 102% with SK-OV-3 ovarian; 108% in the assay on IGROV1 ovarian; 106% with OVCAR-3 ovarian. Besides, the growth in the assay with HS 578T breast is 99%; with NCI/ADR-RES ovarian it was 66.7%.

As to `O=C(O)/C(=C/c1ccc(O)cc1)c1ccccc1`, the growth in the assay on RPMI-8226 leukemia is 95.5%; in the assay on OVCAR-8 ovarian, 95.7%; in the assay on OVCAR-5 ovarian, 84.4%; in the assay on OVCAR-4 ovarian, 98.7%; in the assay with SK-OV-3 ovarian it was 112%; in the assay on IGROV1 ovarian, 99%. In addition, in the assay with NCI/ADR-RES ovarian, the growth is 94.6%.

In the case of `Cc1cc(N=O)cc(C(C)(C)C)c1O`, the growth with SR leukemia was 98.9%; with OVCAR-8 ovarian, 103%; in the assay with OVCAR-5 ovarian it was 108%; in the assay on OVCAR-4 ovarian it was 97.7%; with SK-OV-3 ovarian it was 75.8%; with IGROV1 ovarian, 98.6%. The results for the growth in the assay on OVCAR-3 ovarian, in the assay with HS 578T breast and in the assay on NCI/ADR-RES ovarian were 105%, 90.8% and 99.3%, respectively.

Take `Cc1ccc2c(c1)c(-c1nc(-c3c[nH]c4ncccc34)cs1)cn2C`: the growth is 72.7% with RPMI-8226 leukemia; 104% with OVCAR-8 ovarian; 68.6% with OVCAR-5 ovarian; 102% in the assay on SK-OV-3 ovarian; 99.2% in the assay with IGROV1 ovarian; 139% with OVCAR-3 ovarian. Also, the figures for the growth in the assay on HS 578T breast and in the assay with NCI/ADR-RES ovarian were 109% and 89.4%, respectively.

On to `O=C1C=C(C(O)c2ccc(O)cc2)C(=O)c2ccccc21` (stereo not drawn), for which the growth is 87.7% in the assay on SR leukemia; 104% in the assay with OVCAR-8 ovarian; 99.7% with OVCAR-5 ovarian; 85.8% with SK-OV-3 ovarian; 86.3% with IGROV1 ovarian; 96.2% in the assay with OVCAR-3 ovarian. The results for the growth in the assay with HS 578T breast and with NCI/ADR-RES ovarian were 120% and 105%, respectively.

Consider `Cc1ccc(-c2ccc(/C=C(\C#N)c3nc(-c4ccco4)cs3)o2)cc1`, for which the growth in the assay with SR leukemia was 89.8%; with OVCAR-8 ovarian, 99.8%; in the assay on OVCAR-5 ovarian it was 77.5%; with OVCAR-4 ovarian it was 28.1%; with SK-OV-3 ovarian, 101%; in the assay on IGROV1 ovarian, 63.5%. The growth with OVCAR-3 ovarian was 112%; in the assay on HS 578T breast, 107%; in the assay with NCI/ADR-RES ovarian, 103%.

As to `Cn1cc(-c2csc(-c3cn(C(=O)OC(C)(C)C)c4ccccc34)n2)c2cccnc21`, the growth was 75.3% in the assay with RPMI-8226 leukemia; 76.3% with OVCAR-8 ovarian; 104% in the assay on OVCAR-5 ovarian; 74.9% in the assay with SK-OV-3 ovarian; 59.8% in the assay with IGROV1 ovarian; 14.6% with OVCAR-3 ovarian. Further, the growth in the assay on HS 578T breast is 73.1%; in the assay on NCI/ADR-RES ovarian it was 29.3%.

In the case of `O=C(/C=C/c1ccc2ccccc2c1)Nc1ncc(Cc2ccccc2)s1`, the growth was 16.9% with SR leukemia; 59.8% with OVCAR-8 ovarian; 49.5% in the assay with OVCAR-5 ovarian; -37.5% (active) in the assay with OVCAR-4 ovarian; 87.8% in the assay with SK-OV-3 ovarian; 55.6% in the assay on IGROV1 ovarian. Moreover, the results for the growth with OVCAR-3 ovarian, in the assay with HS 578T breast and in the assay on NCI/ADR-RES ovarian were 10%, 29.2% and 32.3%, respectively.

For `CCCCC/C(=C\c1ccccc1)C1OC(C)C(C)O1` (stereo not drawn), the growth in the assay on SR leukemia was 99.4%; in the assay with OVCAR-8 ovarian, 96.3%; with OVCAR-5 ovarian it was 93.7%; in the assay with OVCAR-4 ovarian it was 108%; in the assay with SK-OV-3 ovarian it was 96.7%; in the assay on IGROV1 ovarian it was 112%. Moreover, the growth in the assay with OVCAR-3 ovarian is 101%; in the assay with HS 578T breast it was 110%; with NCI/ADR-RES ovarian, 100%.

As for `C#CCC(C)(O)/C=C/C1=C(C)CCCC1(C)C` (stereo not drawn), the growth with SR leukemia is 107%; in the assay on OVCAR-8 ovarian, 101%; with OVCAR-5 ovarian, 88.7%; in the assay on OVCAR-4 ovarian it was 107%; in the assay with SK-OV-3 ovarian, 92.3%; with IGROV1 ovarian it was 102%. Also, the values for the growth in the assay with OVCAR-3 ovarian, with HS 578T breast and in the assay on NCI/ADR-RES ovarian were 106%, 108% and 99.8%, respectively.

For the origin of these results see PubChem BioAssay (NCI).
